The record followed here is the antibiotic and cytotoxicity screens of Wong et al. (2023).

Molecules are shown by their SMILES. Among all 39,000 compounds or so, about 1,500 (3.8%) were called active. The sample as a whole holds a higher share of actives than the screen did.

The test system of this experiment is HSkMC (human skeletal muscle cells). In words: cytotoxicity call (relative viability < 0.9). To be noted: 10 µM.
For `C[C@@H](O)[C@@H](O)[C@@H](O)C/C=N/NC(=O)c1ccc(C(=O)NO)cc1`, the cytotoxicity call was “inactive”.
The value for `CC(C)NC(=O)Nc1ccc2c(c1)C(=O)N(C)[C@H]1CC[C@H](CC(=O)NCc3ccc(F)cc3)O[C@H]1CO2` was “inactive”; that for `C[C@H]1CN([C@@H](C)CO)C(=O)c2cccc(NC(=O)Nc3cccc4ccccc34)c2O[C@@H]1CN(C)C(=O)NC1CCCCC1` was “inactive”.
As to `C[C@@H]1CN([C@@H](C)CO)C(=O)c2cccc(NC(=O)CCCCCC(=O)Nc3ccccc3N)c2O[C@@H]1CN(C)Cc1ccc(Cl)c(Cl)c1`, the cytotoxicity call is “inactive”.
The entry for `COc1ccc(S(=O)(=O)N2C[C@@H](O)COC[C@H]3O[C@@H](CC(=O)NCCCN(C)C)CC[C@@H]32)cc1` is “inactive”; for `C[C@H]1CN([C@@H](C)CO)C(=O)c2cccc(NC(=O)Nc3ccc(C(F)(F)F)cc3)c2O[C@H]1CN(C)CC1CCCCC1` it is “inactive”; for `C[C@H]1CN([C@@H](C)CO)C(=O)Cc2cc(NS(=O)(=O)c3ccc(Cl)cc3)ccc2O[C@@H]1CN(C)Cc1ccc(-c2ccccc2)cc1` it is “inactive”.
`C[C@@H]1O[C@@H](O[C@H]2[C@H](O)[C@@H](O)[C@H](OC[C@H]3O[C@@H](OC(=O)[C@]45CCC(C)(C)C[C@@H]4C4=CC[C@H]6[C@@]7(C)CC[C@H](O[C@H]8OC[C@H](O)[C@H](O)[C@H]8O[C@H]8O[C@@H](C)[C@H](O)[C@@H](O)[C@H]8O)[C@@](C)(CO)[C@@H]7CC[C@@]6(C)[C@]4(C)CC5)[C@H](O)[C@@H](O)[C@@H]3O)O[C@@H]2CO)[C@H](O)[C@H](O)[C@H]1O`: the cytotoxicity call is “inactive”.
Consider `Cc1noc(C)c1NC(=O)N(C)C[C@@H]1Oc2ncc(C#Cc3ccccc3)cc2C(=O)N([C@H](C)CO)C[C@@H]1C`, for which the cytotoxicity call was “inactive”.
The entry for `C[C@H]1CN([C@@H](C)CO)C(=O)Cc2cc(NC(=O)Nc3ccccc3)ccc2O[C@H]1CN(C)Cc1ccc(-c2ccccc2)cc1` is “inactive”; for `C[C@H]1CCCCO[C@@H](CN(C)Cc2ccccc2)[C@@H](C)CN([C@@H](C)CO)C(=O)c2cc(NC(=O)Nc3cccc4ccccc34)ccc2O1` it is “active”.
The entry for `COc1ccc(S(=O)(=O)Nc2ccc3c(c2)CC(=O)N([C@H](C)CO)C[C@@H](C)[C@@H](CN(C)Cc2ccc(Cl)c(Cl)c2)O3)cc1` is “active”; for `N#Cc1c(N)nc(SCc2csc(-c3ccc(Cl)cc3)n2)c(C#N)c1-c1ccc(OCCO)cc1` it is “active”; for `C[C@@H]1CN([C@H](C)CO)C(=O)c2cc(NC(=O)Nc3ccc4c(c3)OCO4)ccc2O[C@H]1CN(C)Cc1ccc(C(F)(F)F)cc1` it is “inactive”.
Turning to `O=C(Nc1ccc(C(F)(F)F)cc1)Nc1ccc2c(c1)[C@@H]1C[C@@H](CC(=O)N3CCc4ccccc4C3)O[C@H](CO)[C@@H]1O2`, the cytotoxicity call is “inactive”.
The value for `C[C@H]1CN([C@@H](C)CO)C(=O)Cc2cc(NC(=O)Cc3ccccc3)ccc2O[C@H]1CN(C)Cc1ccc(C(F)(F)F)cc1` was “inactive”.
The value for `C[C@H](CO)N1C[C@H](C)[C@@H](CN(C)CC2CC2)Oc2c(NC(=O)Nc3cccc4ccccc34)cccc2C1=O` was “inactive”; that for `C[C@@H]1CN([C@H](C)CO)C(=O)Cc2cc(NC(=O)Nc3ccc(C(F)(F)F)cc3)ccc2O[C@@H]1CN(C)Cc1ccc(Oc2ccccc2)cc1` was “active”.
The entry for `OC[C@@H]1CC[C@@H]2O[C@H](CCc3ccc(C#CCc4ccccc4)cc3)[C@@H](n3cc(-c4ccccc4)nn3)C[C@@H]2O1` is “inactive”.
`Cc1cc(C(=O)Nc2cccc3c2O[C@H](CN(C)Cc2ccc4c(c2)OCO4)[C@@H](C)CN([C@@H](C)CO)C3=O)n(C)n1`: the cytotoxicity call is “inactive”.
In the case of `C[N+](C)(C)CCCCCC[N+](C)(C)C.[Br-].[Br-]`, the cytotoxicity call is “inactive”.
The entry for `C[C@@H]1CN([C@@H](C)CO)C(=O)c2cc(NC(=O)Nc3ccc(F)cc3)ccc2O[C@@H]1CN(C)C(=O)Nc1cccc2ccccc12` is “active”; for `C[C@H](CO)N1C[C@H](C)[C@H](CN(C)C(=O)C2CCCCC2)OCCCC[C@H](C)Oc2ccc(NC(=O)Nc3ccc4c(c3)OCO4)cc2C1=O` it is “inactive”.
Regarding `C[C@H](CO)N1C[C@H](C)[C@@H](CN(C)C(=O)c2ccncc2)Oc2cc(-c3cccc(C#N)c3)ccc2S1(=O)=O`, the cytotoxicity call is “inactive”.
In the case of `O=C(C[C@H]1C[C@H]2c3cc(NS(=O)(=O)c4ccc(F)cc4)ccc3O[C@H]2[C@H](CO)O1)NCc1ccc(Oc2ccccc2)cc1`, the cytotoxicity call is “inactive”.
The value for `Cc1noc(C)c1NC(=O)N(C)C[C@H]1Oc2c(NC(=O)NC(C)C)cccc2C(=O)N([C@H](C)CO)C[C@H]1C` was “inactive”.
The entry for `C[C@@H]1CCCCO[C@@H](CN(C)C(=O)CCC(F)(F)F)[C@H](C)CN([C@@H](C)CO)C(=O)c2cc(NS(=O)(=O)c3ccccc3)ccc2O1` is “inactive”; for `Cc1ccc(S(=O)(=O)Nc2ccc3c(c2)C(=O)N([C@H](C)CO)C[C@H](C)[C@@H](CN(C)C(=O)Cc2ccccc2)OCCCC[C@@H](C)O3)cc1` it is “inactive”.
As for `COC(=O)CNC(=O)c1ccccc1`, the cytotoxicity call was “inactive”.
The entry for `C[C@@H]1CN([C@H](C)CO)C(=O)c2cc(NS(=O)(=O)c3ccc(Cl)cc3)ccc2O[C@H]1CN(C)Cc1ccc(C(F)(F)F)cc1` is “inactive”; for `COc1ccc(S(=O)(=O)N(C)C[C@H]2Oc3ccc(NC(=O)CCCN(C)C)cc3CC(=O)N([C@H](C)CO)C[C@@H]2C)cc1` it is “inactive”; for `C[C@@H]1CCCCO[C@H](CN(C)Cc2ccccc2)[C@@H](C)CN([C@@H](C)CO)C(=O)c2cc(NC(=O)Cc3ccccc3)ccc2O1` it is “inactive”.
The entry for `C[C@@H]1CN([C@H](C)CO)C(=O)c2cc(NC(=O)Cc3ccccc3)ccc2O[C@@H](C)CCCCO[C@H]1CN(C)C(=O)Nc1cccc2ccccc12` is “inactive”; for `C[C@H]1CN([C@@H](C)CO)C(=O)c2cc(Br)cnc2O[C@H]1CN(C)S(=O)(=O)c1cccs1` it is “inactive”.
The value for `C[C@H]1CCCCO[C@H](CN(C)C(=O)Nc2ccc(C(F)(F)F)cc2)[C@@H](C)CN([C@@H](C)CO)C(=O)c2cc(NS(=O)(=O)c3ccccc3)ccc2O1` was “active”.
As for `C[C@@H]1CN([C@H](C)CO)C(=O)c2cccc(NC(=O)Nc3ccc(C(F)(F)F)cc3)c2O[C@H]1CN(C)Cc1ccc(Oc2ccccc2)cc1`, the cytotoxicity call was “active”.
The entry for `COc1ccc(S(=O)(=O)N(C)C[C@H]2Oc3ccc(NC(=O)Cc4ccccc4)cc3C(=O)N([C@H](C)CO)C[C@@H]2C)cc1` is “active”.
The entry for `C[C@@H]1CCCCO[C@@H](CN(C)C(=O)Nc2ccc(C(F)(F)F)cc2)[C@H](C)CN([C@H](C)CO)C(=O)c2cc(NS(=O)(=O)c3ccc(Cl)cc3)ccc2O1` is “active”.
The entry for `C[C@H]1CN([C@@H](C)CO)C(=O)c2cc(NC(=O)Nc3ccccc3)ccc2O[C@H]1CN(C)Cc1ccc(Cl)c(Cl)c1` is “active”; for `COc1ccccc1CN(C)C[C@@H]1OCc2ccccc2-c2c(n(C)c3ccccc23)C(=O)N([C@@H](C)CO)C[C@@H]1C` it is “inactive”.
On to `C[C@H](O)C1=C[C@]2(CC[C@@H]3C(C(=O)O)=CO[C@@H](O[C@@H]4O[C@H](CO)[C@@H](O)[C@H](O)[C@H]4O)[C@@H]32)OC1=O`, for which the cytotoxicity call was “inactive”.
As to `C[C@H](CO)N1C[C@H](C)[C@@H](CN(C)S(=O)(=O)c2ccc(Cl)cc2)Oc2c(NS(C)(=O)=O)cccc2C1=O`, the cytotoxicity call is “inactive”.
